Bioassay records deposited in PubChem by Buhrlage Lab, Dana-Farber Cancer Institute and Novartis Institutes for BioMedical Research (Cambridge, Mass).
Compounds with a hit are over-represented: about 14% of the library has one in this group of screens.
USP28 block: human USP28 deubiquitinase inhibition | inhibition, % at 25 µM | 3% of 47,000 active | AID 1645857 | purified USP28, Ub-rhodamine cleavage fluorescence, 30 min
USP17 block: inhibitors of human USP17 deubiquitinase; A8MUK1; purified USP17, Ub-rhodamine cleavage fluorescence, 3 h; inhibition, % at 50 µM; 6.5% of 47,000 active
Target sequence (A8MUK1 whole entry, looked up): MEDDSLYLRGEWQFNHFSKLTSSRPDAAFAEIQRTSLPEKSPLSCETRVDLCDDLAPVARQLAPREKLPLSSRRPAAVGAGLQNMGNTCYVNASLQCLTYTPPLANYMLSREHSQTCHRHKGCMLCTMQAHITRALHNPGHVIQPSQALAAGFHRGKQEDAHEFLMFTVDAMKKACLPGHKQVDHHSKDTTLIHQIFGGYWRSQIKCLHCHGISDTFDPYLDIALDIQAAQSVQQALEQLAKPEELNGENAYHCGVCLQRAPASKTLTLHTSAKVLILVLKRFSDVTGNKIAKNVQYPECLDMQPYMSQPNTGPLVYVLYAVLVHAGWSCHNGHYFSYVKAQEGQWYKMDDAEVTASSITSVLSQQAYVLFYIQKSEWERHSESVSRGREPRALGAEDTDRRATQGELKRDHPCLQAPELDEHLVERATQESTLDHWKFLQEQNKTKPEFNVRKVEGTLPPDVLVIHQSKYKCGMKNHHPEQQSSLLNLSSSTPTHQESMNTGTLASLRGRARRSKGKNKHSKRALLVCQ
USP10 inh: blocks human USP10 ubiquitin-rhodamine cleavage. inhibition, % at 20 µM. 1.1% of 47,000 active. AID 1645856. purified USP10, Ub-rhodamine fluorescence, 60 min
USP8 inh: inhibitors of human USP8 deubiquitinase. inhibition, % at 20 µM. P40818. AID 1645853. 4.2% of 47,000 active. purified USP8, Ub-rhodamine cleavage fluorescence, 30 min
USP30 block: blocks human USP30 ubiquitin-rhodamine cleavage. AID 1645860. Q70CQ3. purified USP30, Ub-rhodamine cleavage fluorescence. 5.3% of 47,000 active. inhibition, % at 25 µM
Large screens that a line does not name were inactive. Cut-off read from the data, not from the text of the source: active = inhibition above about 30%; inactive = the rest.

Cc1cc2nc(SCC(=O)c3ccc(O)cc3)[nH]c2cc1C	USP17 block 49
O=C(Nc1ccc(CN2CCOCC2)cc1)c1cccc([N+](=O)[O-])c1	none
COc1cccc(C2CC(c3ccc(F)cc3)=NC3(CCN(C)CC3)N2)c1O (configuration not stated)	USP8 inh 40.9
COc1cccc(-c2cc(C(=O)N3CCCC(C(=O)O)C3)no2)c1 (configuration not stated)	none
CC1CS(=O)(=O)N(c2ccc(C(=O)N3CCN(c4ccccc4F)CC3)cc2)C1=O (configuration not stated)	none
O=C(c1ccco1)N1CCN=C1SCc1ccccc1F	USP28 block 75
Cc1noc(-c2cc3c(ccc4ccccc43)oc2=O)n1	USP17 block 42
Cc1oc(-c2[nH]ncc2C(=O)N(C)C)cc1S(=O)(=O)N1CCC(C)CC1	none
O=S(=O)(c1ccccc1)N1CCC2(CC1)NCCN=C2NCc1cc(F)cc(F)c1	USP30 block 33
O=C(O)CC(NC(=O)c1cnn(Cc2ccccc2)c1)c1ccccc1 (configuration not stated)	none
Cc1ccccc1-c1nc(CN(C)S(=O)(=O)c2ccccc2)c(C)o1	USP30 block 55.5
Cn1cc(-c2cnc(-c3cccc(F)c3)nc2)cc1C(=O)NCc1cccnc1	USP17 block 51.5
CC(C)(C)OC(=O)NCc1ccc(C(=O)Nc2ccc(Cl)cn2)cc1	USP30 block 34
Cc1nc(-c2ccccn2)sc1C(=O)NCC(C)(C)N(C)C	none
c1ccc2oc(-c3csc(-c4ccc5c(c4)OCCO5)n3)cc2c1	none
COC(=O)c1ccccc1NC(=O)c1cc(-c2ccco2)on1	none
Cc1occ2c1C(=O)c1c(O)ccc(O)c1C2	USP28 block 89, USP17 block 95, USP10 inh 89, USP8 inh 84, USP30 block 57
CCOc1ncccc1C(=O)NC1CCCc2ccccc21 (configuration not stated)	USP30 block 32
Cc1ccc(NC(=O)Nc2ccc(C)n(CC(=O)Nc3ccc(C)cc3C)c2=O)cc1	USP28 block 53, USP17 block 79, USP10 inh 63, USP8 inh 69, USP30 block 74
CCn1cc(C(=O)N2CCOCC2c2nc(C)cc(NC)n2)c(C)n1 (configuration not stated)	none
COCCn1c(C)cc(C(=O)COC(=O)c2ccc3c(c2)nc(C)n3-c2ccccc2)c1C	none
Cc1ccc(S(=O)(=O)Nc2nc(-c3ccc4c(c3)NC(=O)C(C)O4)c(C)s2)cc1 (configuration not stated)	USP10 inh 40.5, USP8 inh 49.7 (no result: USP17 block)
N#Cc1cccc(NC(=O)Nc2cccn(Cc3ccccc3F)c2=O)c1	USP28 block 82, USP17 block 85, USP10 inh 71, USP8 inh 94
Cc1cnnn1-c1ccc(C(=O)Nc2cccc(Cl)c2)cc1	USP17 block 80, USP30 block 54
COc1ccccc1C1=NC(c2ccc(C)cc2)N=C1C (configuration not stated)	USP17 block 32
COc1ccc(/C=C/c2cc(OC)cc(=O)o2)cc1	USP17 block 30.1, USP30 block 32.3
COc1ccc(NS(=O)(=O)/C=C/c2ccc(OC)c(OC)c2)cc1	none
O=c1[nH]c2ccccc2n1CCCOc1ccc(Cl)cc1	USP28 block 39.8
CCCCNc1ccccc1C(=O)OCc1nnc(-c2cc(-c3ccc(OC)c(OC)c3)nc3ccccc23)o1	USP8 inh 72.1
Cc1nc(NCc2ccco2)nc2c1COCC21CCN(C(=O)CCC(C)C)C1 (configuration not stated)	none
Cc1ccc(OCc2nc3ccccc3n2Cc2ccc(F)cc2)cc1	USP17 block 34.0
CCN(CC(=O)Nc1cc(C)on1)c1cccc2ccccc12	USP17 block 88, USP8 inh 90
Cc1ccccc1C(=O)N1CCC2(CC1)OCCN2S(=O)(=O)c1ccccc1	none
COc1ccc(C)cc1-n1nnnc1SCC(=O)c1cc(C)ccc1C	USP30 block 32
CC(OC(=O)CCCc1c[nH]c2ccccc12)C(=O)Nc1ccccc1F (configuration not stated)	none
CS(=O)(=O)c1ccc2nc(N(Cc3cccnc3)C(=O)c3ccc4ccccc4c3)sc2c1	USP17 block 53, USP8 inh 63, USP30 block 52
O=C(Cc1ccc(-n2c(=O)c3sccc3n(Cc3ccc(F)cc3)c2=O)cc1)NCCc1ccccc1	USP17 block 67, USP10 inh 37 (no result: USP28 block, USP30 block)
COc1ccc(CNC(=O)CN2CCN(Cc3ccccc3C)C2=O)cc1	none
Cc1nn(-c2ccc(Cl)cc2)c2[nH]c(=O)c(CNCc3cccs3)cc12	USP8 inh 77
O=C(Cn1c(=O)n(Cc2ccccc2)c(=O)c2ncccc21)NCc1ccccc1Cl	USP17 block 86, USP10 inh 51, USP8 inh 50
COc1ccc(C(=O)NC2=NC(c3ccc(Br)cc3)CC(=O)N2)cc1OC (configuration not stated)	none
O=C(c1cn(-c2cc(Nc3ccccc3)ncn2)cn1)N1CCCCC1	none
O=C(c1ccnn1-c1ccc2ccc(-c3cccnc3)cn12)N1CCOCC1	none
CC1(C)CS(=O)(=O)N(c2ccc(C(=O)N3CCN(c4ccccc4)CC3)cc2)C1=O	none (no result: USP28 block, USP30 block)
COc1cc(C(=O)NC(Cc2ccccc2)c2nc3ccccc3[nH]2)cc(OC)c1OC (configuration not stated)	USP30 block 66.4
O=C(Nc1ccccc1)N1CCCCCC1C1CCN(Cc2nc(C3CC3)no2)CC1 (configuration not stated)	none
C=C1NC(=O)c2c(sc(C(=O)OCC(=O)Nc3c(Cl)cccc3Cl)c2C)N1	none
CCOC(=O)N1CCN(C(=O)CNC(=O)c2cc3c(OC)cccc3[nH]2)CC1	none
Cc1ccc(S(=O)(=O)N2CCOC23CCN(C(=O)c2ccccc2)CC3)cc1	USP30 block 32.9
Cc1ccc(Nc2nc(O)c(CC(=O)Nc3ccccc3C)s2)cc1C	USP17 block 74.4, USP10 inh 36.0, USP8 inh 90.1
c1ccc(-c2cc(NCc3cccnc3)n3nc(-c4cccnc4)nc3n2)cc1	none
COc1ccc(CNC(=O)CSc2nc3nc(C)ccc3o2)cc1	USP17 block 52
Cn1c(=O)[nH]c(=O)c2c1nc(N1CCN(C(c3ccccc3)c3ccccc3)CC1)n2CCSc1ncccn1	USP30 block 30
CCN1CCc2nc(-c3ccc(F)cc3)n(CC(=O)N(CC)c3ccccc3)c(=O)c2C1	USP8 inh 48
COc1cc(NC(=O)Cn2cc(C(=O)c3ccccc3)c(=O)c3cc(Cl)ccc32)cc(OC)c1	USP10 inh 61.9, USP8 inh 97.0
COc1cccc2[nH]c(C(=O)NCC(=O)Nc3ccc4c(c3)OCO4)cc12	USP17 block 40
Cc1nc(NC2CCCCC2)c2sc3nc4c(cc3c2n1)COC(C)(C)C4	none
